Screening results: PubChem, National Center for Advancing Translational Sciences (NCATS)
This is a sample that favours compounds with a hit; in the whole collection about 14% have one here.
HCMV inh = inhibitors of human cytomegalovirus; HFF cells, HCMV-luciferase reporter, 72 h; hits give low values; activity change, negative = inhibition, % at 57.5 µM; actives 4.5% (n = 410,000); in the data active = activity change below about -60%; inconclusive = no clear call, values can overlap the other calls; inactive = above about -39%
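Inhibition of viral replication was scored as loss of reporter luminescence in HFFs infected with HCMV-luciferase (MOI 1 PFU/cell) for 72 h; compounds tested at 2 doses, normalized to buffer and Salinomycin controls.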
Sm TGR block = inhibitors of Schistosoma mansoni thioredoxin glutathione reductase; Q962Y6; purified TGR, DTNB reduction, TNB absorbance 405 nm; Potency, µM (highest dose often 114 µM), inactives show at the highest dose activity change, negative = inhibition, actives largely listed as inhibitors; actives 3% (n = 360,000); AID 485364; note: potency is the fitted concentration of half-maximal effect; nearly all actives have a fitted effect of over 60% in size
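First, TGR (20 nM dispensed) and NADPH were mixed with compound. Second, a 15 min room-temperature incubation followed. Third, further NADPH and then DTNB were added to start the reaction. Finally, TNB absorbance was monitored kinetically.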
Giardia FBPA inh = blocks Giardia fructose-bisphosphate aldolase activity | purified Giardia FBPA | Potency, µM (doses to about 59.6 µM), for the others: at the top dose activity, negative = inhibition, most hits filed as inhibitors | actives 0.71% (n = 290,000) | AID 2451; note: potency is the fitted concentration of half-maximal effect; nearly all actives have a fitted effect of over 55% in size
Target sequence (A8B2U2 whole entry, looked up): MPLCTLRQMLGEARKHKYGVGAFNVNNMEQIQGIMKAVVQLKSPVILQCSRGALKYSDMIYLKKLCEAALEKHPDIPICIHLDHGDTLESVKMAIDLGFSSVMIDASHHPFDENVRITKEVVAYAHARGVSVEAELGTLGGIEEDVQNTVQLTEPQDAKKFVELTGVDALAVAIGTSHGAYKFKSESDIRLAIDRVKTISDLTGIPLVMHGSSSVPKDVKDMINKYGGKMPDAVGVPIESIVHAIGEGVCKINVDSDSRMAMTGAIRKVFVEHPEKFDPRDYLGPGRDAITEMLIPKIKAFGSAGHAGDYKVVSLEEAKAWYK
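40 nM FBPA preincubated 10 min at RT with compound (up to 57.5 uM final), then substrate plus GAPDH/TPI/NAD/arsenate coupling and diaphorase/resazurin added. Fluorescence read after 20 min at RT, 525/598 nm.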
Pf growth 48h = P. falciparum growth inhibition at 48 hours (one generation) | Potency, µM (top dose mostly 28.7 µM), for the others: at the highest dose activity change, negative = inhibition, actives largely listed as inhibitors | P. falciparum luciferase growth in erythrocytes, 48 h | actives 5.9% (n = 310,000); note: potency is the fitted concentration of half-maximal effect
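In quantitative HTS format, infected erythrocytes bearing luciferase-reporter parasites were treated for a single generation at 37 C. Luminescence after adding detection reagent served as the growth measure.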
Pf growth 96h = inhibits malaria parasite growth, 96 h; P. falciparum luciferase reporter growth, 96 h; Potency, µM (top dose mostly 28.7 µM), for inactives: top-dose activity change, negative = inhibition, hits mostly inhibitors; actives 6.9% (n = 320,000); note: potency is the fitted concentration of half-maximal effect
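Delayed-death screen, second-generation endpoint: infected erythrocytes, 2% hematocrit, 0.05% parasitemia final; 96 hours at 37 C, 5% CO2; luciferase detection reagent; luminescence decrease equals reduced growth.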
Numbers without * were called inactive. Unless noted, calls come from the whole dose curve; as a rule, active = well fitted curve in the direction sought with a large enough effect; inconclusive = small, poorly fitted or top-dose-only effect, or another doubt; inactive = no such curve, though single readings can be large; an effect the other way counts as inactive or inconclusive. % is set by controls: 0 for no effect and ±100 for the full control effect.

Results for CCc1ccc(-c2nnn(CCC(=O)OC)n2)cc1 ?
HCMV inh: inconclusive; Sm TGR block: 17%; Giardia FBPA inh: -5%; Pf growth 48h: 43%; Pf growth 96h: 4.7µM*

What do the screens show for `CCOc1cc2c3c(c1)C1(C(=O)N3C(C)(C)C=C2C)C(C#N)=C(N)Oc2cc(O)ccc21` (centres undefined)?
HCMV inh: 24; Sm TGR block: -25%; Giardia FBPA inh: -5%; Pf growth 48h: 4.7µM*

What do the screens show for `Nc1c(C(=O)Nc2ccccc2)sc2nc(-c3ccco3)ccc12`?
HCMV inh: 9; Sm TGR block: 1µM*; Giardia FBPA inh: 0%; Pf growth 48h: 16%; Pf growth 96h: 15%

How did O=C(CSc1nc2c(c(=O)n1-c1ccc(Br)cc1)SCC2)Nc1nccs1 do in these assays?
HCMV inh: -6; Sm TGR block: -6%; Giardia FBPA inh: 0%; Pf growth 48h: inconclusive; Pf growth 96h: -18%

How did Brc1ccc2c(c1)-c1ccccc1C1=NCCN12 do in these assays?
HCMV inh: -69*

How did Cc1ccc(CNCc2ccc3c(c2)n(C)c(=O)n3C)cc1 do in these assays?
HCMV inh: -3; Sm TGR block: 9%

Results for Cc1ccc(CN2CCC(CNc3ncnc4onc(-c5ccc(F)cc5)c34)CC2)cc1 ?
HCMV inh: -25; Sm TGR block: 5%

How did COCCN(CC(=O)Nc1cccc(C)c1C)C(=O)c1cc(-c2ccncc2)nc2ccccc12 do in these assays?
HCMV inh: 12; Sm TGR block: -8%; Pf growth 48h: 10µM*; Pf growth 96h: 8.3µM*

What do the screens show for `OC(Cc1cccc(Br)c1)c1ncc(-c2cccc(C(F)(F)F)c2)[nH]1` (centres undefined)?
HCMV inh: -23

How did COC(=O)C1=C[C@@H](C(=O)OC)C2C3=C(C(=O)[C@@]2(C)NC(=O)c2ccccc2)[C@H](C)n2c(=O)n(C)c(=O)n2[C@@H]3C1 (some centres undefined) do in these assays?
Giardia FBPA inh: 3%

Results for COc1ccc(OC(C)C(=O)Nc2cccc(F)c2)cc1 (centres undefined) ?
HCMV inh: -21; Sm TGR block: -2%; Giardia FBPA inh: 2%; Pf growth 48h: -5%; Pf growth 96h: 1µM*

Results for CC1CCc2sc(C(=O)N3CCN(c4ncccn4)CC3)cc2C1 (centres undefined) ?
HCMV inh: 21

How did O=[N+]([O-])c1cc2c(cc1/C=N/n1c(-c3ccccc3)n[nH]c1=S)OCO2 do in these assays?
HCMV inh: -100*; Sm TGR block: 9%; Giardia FBPA inh: 5%; Pf growth 48h: 0%; Pf growth 96h: 6%

What do the screens show for `COc1ccc(CN2C(=O)C(n3ccc4ccccc43)c3cc(F)ccc32)cc1` (centres undefined)?
HCMV inh: 14

What do the screens show for `Cc1ccc(N=c2c([N+](=O)[O-])nn(-c3ccc4c(c3)OCCO4)n2O)cc1F`?
HCMV inh: -85*; Sm TGR block: -36%; Giardia FBPA inh: -1%; Pf growth 48h: 159%; Pf growth 96h: inconclusive

What do the screens show for `COC(=O)c1ccc2nc(C3CCCCC3)c(Cc3ccccc3OC)n2c1`?
HCMV inh: 26

What do the screens show for `Cc1cccc(Cn2cc(/C=C/[N+](=O)[O-])c3ccccc32)c1`?
HCMV inh: -99*; Sm TGR block: 0%; Giardia FBPA inh: 1%; Pf growth 48h: 3.7µM*; Pf growth 96h: -3%

What do the screens show for `CC1(c2nnnn2Cc2ccccc2)CCC(=O)N1c1ccc(N2CCOCC2)cc1` (centres undefined)?
HCMV inh: -12

Results for Cn1c(O)c(/C=N/NC(=O)c2ccncc2)c(=O)n(C)c1=S ?
HCMV inh: 119; Sm TGR block: 20µM*; Giardia FBPA inh: -5%; Pf growth 48h: -12%; Pf growth 96h: 16%

What do the screens show for `CCc1ccccc1NC(=O)C1=CC(c2ccc(OC)c(OC)c2)=NS(=O)(=O)N1C`?
HCMV inh: 16; Sm TGR block: 4%; Giardia FBPA inh: 9%; Pf growth 48h: inconclusive; Pf growth 96h: 52%

How did COc1ccc(CNC(=O)CSc2nnc(C)c3c(C)n(-c4ccccc4)nc23)c(OC)c1 do in these assays?
HCMV inh: -65*; Sm TGR block: 2%

What do the screens show for `CCc1ccc(NC(=O)C(NS(=O)(=O)c2cccs2)C(C)C)cc1` (centres undefined)?
HCMV inh: -3; Sm TGR block: 4%

Results for Cc1ccc(C(=O)c2coc3c2C(=O)C(=O)c2ccccc2-3)cc1 ?
HCMV inh: -23; Sm TGR block: inconclusive; Giardia FBPA inh: 2.8µM*; Pf growth 96h: -93%

What do the screens show for `Cc1ccc(C(=O)Nc2ccccc2-c2ccccc2)o1`?
HCMV inh: -67*; Sm TGR block: -14%; Giardia FBPA inh: 3%; Pf growth 48h: -2%

What do the screens show for `Cc1cc(C)cc(Nc2ccc3nonc3c2[N+](=O)[O-])c1`?
HCMV inh: -83*

Results for C#CCOCCOCCOCCNc1nc(N2CCN(C(=O)[C@H](CC(N)=O)n3cc(C(N)[C@H](C)CC)nn3)CC2)nc(N2CCN(C(=O)[C@H](CC(N)=O)n3cc(C(N)[C@@H](C)CC)nn3)CC2)n1 (some centres undefined) ?
HCMV inh: 0

How did CCN(CC)CCOc1ccc2c(c1)C(=NO)c1cc(OCCN(CC)CC)ccc1-2 do in these assays?
HCMV inh: 23; Sm TGR block: -20%; Giardia FBPA inh: -16%; Pf growth 48h: 6.6µM*; Pf growth 96h: 1.9µM*

What do the screens show for `CN(C)CC(=O)N1[C@H](C(=O)Nc2nccs2)[C@@H](CO)[C@@H]2Cn3c(ccc(C4=CCCCC4)c3=O)[C@@H]21`?
HCMV inh: -6

How did Cc1ccc(NC(=O)N2CCN(Cc3nc4ccc(C)cc4o3)CC2)c(Cl)c1 do in these assays?
HCMV inh: -9; Sm TGR block: 1%

How did O=C(CSc1nc(-c2ccccc2)[nH]c1-c1ccccc1)Nc1ccc2c(c1)OCO2 do in these assays?
HCMV inh: -109*; Sm TGR block: 7%

How did Cc1ccc(N2C(=O)/C(=C/c3ccc(CN(CCC#N)S(C)(=O)=O)o3)C(=O)NC2=S)cc1C do in these assays?
Sm TGR block: 3.2µM*; Giardia FBPA inh: inconclusive; Pf growth 48h: 33%; Pf growth 96h: 54%
